The list is not random: actives were taken first. Their share in the collection is about 8.7%.
BAZ2B inh: blocks human BAZ2B | Q9UIF8 | AlphaScreen BAZ2B-H3K14Ac peptide displacement | Potency, µM (series often up to 114 µM), for inactives: top-dose activity change, negative = inhibition, usual class: inhibitors | hit rate 4.4% among 360,000 | AID 504333; also: potency is read from the fitted curve at half-maximal effect; % is scaled to controls: 0 for no effect and ±100 for the full control effect; nearly all actives have a fitted effect of over 60% in size
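Complex of BAZ2B and biotin-H3K14Ac (50 nM apiece) forms over 30 min at RT, then faces library compounds up to 110 uM for another 30 min; AlphaScreen beads added, 20 min dark incubation, luminescence read.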
Sfp inh: Sfp phosphopantetheinyl transferase inhibition | Q9F4F7 | Biochemical Sfp PPTase activity, qHTS | Potency, µM, for inactives: largest response in the series, negative = inhibition, hits mostly inhibitors | hit rate 3.5% among 310,000 | AID 1490;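 also: the enzyme is Sfp with the accession as filed and its product quenches rhodamine fluorescence; potency is read from the fitted curve at half-maximal effect; 0% = enzyme reaction without inhibitor and -100% = no enzyme wells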
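Fluorescence-quenching assay with 15 nM Sfp, 5 uM rhodamine-CoA and 12.5 uM BHQ-2-labelled ybbR peptide in pH 7.6 Hepes/MgCl2 buffer. Enzyme was pre-incubated with compound for 15 min at room temperature. Rate was taken from the 30-min fluorescence change (525/598 nm).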
12-LOX inh: blocks human arachidonate 12S-lipoxygenase | P18054 | purified 12hLO, xylenol orange hydroperoxide absorbance | Potency, µM (highest dose often 108 µM), inactives show at the highest dose activity change, negative = inhibition, actives largely listed as inhibitors | hit rate 1.1% among 580,000 | AID 1671190; also: potency is read from the fitted curve at half-maximal effect; % is scaled to controls: 0 for no effect and ±100 for the full control effect
Target sequence (P18054 whole entry, looked up): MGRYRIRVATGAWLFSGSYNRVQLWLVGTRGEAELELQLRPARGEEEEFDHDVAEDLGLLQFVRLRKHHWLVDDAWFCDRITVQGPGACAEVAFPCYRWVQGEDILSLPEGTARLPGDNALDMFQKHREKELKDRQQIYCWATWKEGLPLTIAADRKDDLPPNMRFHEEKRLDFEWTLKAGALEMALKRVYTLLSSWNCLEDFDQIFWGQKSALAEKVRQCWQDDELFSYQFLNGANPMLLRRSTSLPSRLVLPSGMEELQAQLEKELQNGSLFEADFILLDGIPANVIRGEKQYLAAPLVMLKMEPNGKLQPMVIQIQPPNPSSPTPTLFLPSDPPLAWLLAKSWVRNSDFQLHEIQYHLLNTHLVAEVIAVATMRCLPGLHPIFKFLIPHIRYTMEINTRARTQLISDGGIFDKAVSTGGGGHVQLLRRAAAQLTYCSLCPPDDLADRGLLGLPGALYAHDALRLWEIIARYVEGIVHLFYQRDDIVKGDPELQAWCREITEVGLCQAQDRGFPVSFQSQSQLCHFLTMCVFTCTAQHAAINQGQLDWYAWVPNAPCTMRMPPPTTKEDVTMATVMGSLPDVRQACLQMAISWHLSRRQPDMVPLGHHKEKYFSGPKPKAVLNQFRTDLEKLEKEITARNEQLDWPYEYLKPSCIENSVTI
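Purified human 12hLO (150 nM final) in 25 mM Hepes, 0.01% Triton X-100, pH 7.0 was preincubated 15 min at room temperature with compound. Then 40 uM arachidonic acid was added, 30 min. Hydroperoxide was read by Fe-XO absorbance ratio 573/405 nm.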
G9a inh-1: inhibitors of human histone lysine methyltransferase G9a; hit rate 8.8% among 350,000; Q96KQ7; G9a H3K9 monomethylation, AlphaScreen, 2 h; Potency, µM (highest dose often 102 µM), for the others: at the highest dose activity, negative = inhibition, most hits filed as inhibitors; also: potency is read from the fitted curve at half-maximal effect; % is scaled to controls: 0 for no effect and ±100 for the full control effect; nearly all actives have a fitted effect of over 75% in size
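Methyltransferase reactions run at room temperature for 2 h (20 nM enzyme, 500 nM biotin-H3K9 peptide, 20 uM SAM) after a 15 min compound preincubation; product detected by AlphaScreen beads and anti-H3K9me1 antibody.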
JMJD2A Tudor: JMJD2A Tudor domain (human) inhibition; O75164; AlphaScreen JMJD2A-Tudor / H3K4me3 peptide binding; Potency, µM (series often up to 114 µM), without a hit: at the highest dose activity change, negative = inhibition, most hits filed as inhibitors; hit rate 4.4% among 390,000; also: potency is read from the fitted curve at half-maximal effect; % is scaled to controls: 0 for no effect and ±100 for the full control effect; nearly all actives have a fitted effect of over 50% in size
HP1b chromo inh: HP1-beta chromodomain-methylated histone interaction inhibition. P83916. AlphaScreen HP1-beta / biotin-H3K9me3 peptide binding. Potency, µM (highest dose often 114 µM), for inactives: at the highest dose activity change, negative = inhibition, usual class: inhibitors. hit rate 0.56% among 390,000; also: potency is read from the fitted curve at half-maximal effect; nearly all actives have a fitted effect of over 70% in size
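AlphaScreen: HP1-beta (50 nM) preformed 30 min with biotin-H3(1-18)K9me3 peptide (50 nM) in PBS pH 7.4, 0.01% Tween-20. Compound added for 30 min at RT, then streptavidin donor/nickel chelate acceptor beads (10 ug/mL) for 30 min.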
JMJD2E inh-1: blocks human JMJD2E demethylase activity. AID 493212. shares compounds with BAZ2B inh. JMJD2E demethylase, FDH-coupled NADH fluorescence. Potency, µM (series often up to 57 µM), for inactives: at the highest dose activity, negative = inhibition, most hits filed as inhibitors. hit rate 89% among 130
ME-1 prolif: inhibitors of ME-1 leukemia cell proliferation, CBFb-RUNX1 project. shares compounds with BAZ2B inh. ME-1 cell proliferation, ATP luminescence, 48 h. Potency, µM (doses to about 56.1 µM), inactives show at the top dose activity change, negative = inhibition, usual class: inhibitors. hit rate 20% among 140
JMJD2E inh-2: JMJD2E (human) demethylase inhibition, confirmation. shares compounds with JMJD2A Tudor. Recombinant JMJD2E, FDH-coupled NADH fluorescence (FDH is formaldehyde dehydrogenase). Potency, µM (top dose mostly 56.8 µM), without a hit: top-dose activity change, negative = inhibition, actives largely listed as inhibitors. hit rate 93% among 140. AID 2677
FDH counter: FDH (Pseudomonas putida) inhibition counter-screen; Potency, µM (highest dose often 56.7 µM), for the others: at the highest dose activity, negative = inhibition, hits mostly inhibitors; AID 2680; shares compounds with JMJD2A Tudor; FDH enzyme assay, NADH fluorescence kinetic; hit rate 10% among 140
G9a inh-2: inhibits human G9a histone lysine methyltransferase, hit confirmation. shares compounds with JMJD2A Tudor. G9a H3K9 monomethylation, AlphaScreen, 2 h. Potency, µM, actives largely listed as inhibitors. hit rate 89% among 370. AID 588344; also: potency is read from the fitted curve at half-maximal effect; nearly all actives have a fitted effect of over 65% in size
* marks the source's active call; other numbers are inactive results; ? = inconclusive; nt = no result given; ! = a repeat was not active; [ ] = another dose, or the depositor's remark. Calls follow the shape of the dose curve; as a rule, active = well fitted curve in the direction sought with a large enough effect; inconclusive = small, poorly fitted or top-dose-only effect, or another doubt; inactive = no such curve, though single readings can be large; an effect the other way counts as inactive or inconclusive.

SMILES	BAZ2B inh	Sfp inh	12-LOX inh	G9a inh-1	JMJD2A Tudor	HP1b chromo inh	ME-1 prolif	others
CC(C)C[C@H]1C(=O)N2CCCC2[C@]2(O)O[C@](NC(=O)[C@@H]3C=C4c5cccc6[nH]cc(c56)CC4N(C)C3)(C(C)C)C(=O)N12 (stereo not given in full)	?	-18%	13%	40µM*	?	-1%	?
O=C(OCC(=O)c1ccc([N+](=O)[O-])cc1)/C(=C\c1ccc(Cl)cc1)NC(=O)c1ccccc1	-18%	11%	-9%	?	-18%	16%	nt
CN1CC[C@]2(C)c3cc(O)ccc3N(C)[C@@H]12	nt	-24%	nt	8.9µM*	nt	nt	nt	JMJD2E inh-2=10µM*;FDH counter=?
COc1cc2c(cc1Oc1ccccc1)NC(=O)C21CCN(c2cnccn2)CC1	nt	nt	-26%[176 µM]	nt	nt	nt	nt
O=C(O)c1ccc(O)c2ncc(N3CCNCC3)cc12	nt	nt	nt	nt	nt	nt	nt	JMJD2E inh-1=4.1µM*;JMJD2E inh-2=?;FDH counter=-36%
COc1ccc(OCC(=O)N2CCN(Cc3ccc(SC)cc3)CC2)cc1	50µM*!	13%	?	2.2µM*	2.5µM*	?	nt	G9a inh-2=32*
Cn1c(CNC(=O)c2ccco2)nnc1SCC(=O)N1c2ccccc2Sc2ccccc21	-35%	-4%	4%	?	-7%	21%	nt	G9a inh-2=1*
CCOc1cc(C=O)ccc1O	nt	nt	-15%	nt	-20%	23%	nt
Cc1c(C(=O)c2ccc3ccccc3c2)c2cccc3c2n1[C@H](CN1CCOCC1)CO3	nt	-3%	?	nt	nt	nt	nt
CC(C)[C@H]1C(=O)N2CCC[C@H]2[C@]2(O)O[C@](NC(=O)[C@@H]3C=C4c5cccc6[nH]cc(c56)C[C@H]4N(C)C3)(C(C)C)C(=O)N12	?	56µM*	nt	10µM*	-34%	3%	-8%[25.6 µM]
O=C(O)CCCCC1SCC2NC(=O)NC21 (stereo not given)	0.79µM*	14%	-11%	7.9µM*!	11µM*	?	-13%
NCCc1cc(O)c(O)cc1O	nt	63µM*	?	-143%[2.33 µM]	10µM*	28µM*	?
Cc1ccc(C2SCC(=O)Nc3n[nH]c(C)c32)cc1 (stereo not given)	nt	nt	-2%	nt	nt	nt	nt
COc1ccc(CC(=O)N2CC3(CCN(C)CC3)c3cc(OC)c(OCc4ccccc4)cc32)cc1	nt	nt	-11%	nt	nt	nt	nt
CC(=O)N1C[C@@H]2C[C@H](C1)c1ccc(NC(=O)C3CCCCC3)c(=O)n1C2	nt	nt	-1%[176 µM]	nt	nt	nt	nt
Cc1cc(=O)oc2c1c(C)nn2-c1nn[nH]n1	40µM*	2%	?	0.71µM*	14µM*	?	nt	G9a inh-2=0.36*
O=C1C=CC(=O)c2c(O)cccc21	nt	-23%	nt	?	nt	nt	22µM*
CN(N=O)c1ccc(O)c(O)c1	nt	nt	nt	0.5µM*	nt	nt	-16%
CN(C)S(=O)(=O)N(CC(=O)Nc1ccccc1)c1ccccc1	5%	32%	8%	-5%[59 µM]	-13%	15%	nt
CN1Cc2ccccc2[C@@H]2c3cccc4[nH]cc(c34)C[C@H]21	nt	79µM*!	38%	13µM*	nt	nt	11µM*
Cc1ccc2occ(CN3CC4CC(C3)c3cccc(=O)n3C4)c(=O)c2c1 (stereo not given)	11%	2%	-18%	10%	1%	16%	nt
Cc1c(C(=O)Nc2cccc(C(F)(F)F)c2)cc(-c2ccccc2)n1CCCN1CCOCC1	nt	nt	-23%[57.4 µM]	nt	nt	nt	nt
CSCCCN=C=S	nt	nt	-5%[176 µM]	nt	nt	nt	nt
NC(Cc1cc(O)c(O)cc1O)C(=O)O (stereo not given)	0.89µM*	nt	?	0.45µM*	nt	nt	-13%
CN1C(CC(=O)c2ccccc2)CCCC1CC(O)c1ccccc1 (stereo not given)	0%	7%	-5%	-2%[2.33 µM]	-14%	81%	nt
Cc1nc(-c2ccccc2)cc([C@H]2CN3CC[C@H]2C[C@@H]3CN(Cc2ccco2)Cc2ccco2)n1	nt	nt	57%	nt	nt	nt	nt

Source: PubChem
